The record followed here is PubChem BioAssay (NCI).

Among the test systems are NCI-H23 lung; NCI-H322M lung; HOP-62 NSCLC; NCI-H460 lung; HOP-92 NSCLC; NCI-H522 lung; A549/ATCC NSCLC; 786-0 renal; DU-145 prostate; K-562 leukemia; MALME-3M melanoma; MDA-MB-231 breast; RXF 393 renal; SF-268 CNS; SF-295 CNS; SF-539 CNS; UACC-257 melanoma; M14 melanoma; HCT-15 colon.
Test in all cases: NCI-60 one-dose screen, 48 h (100 = growth as untreated, 0 = no growth, -100 = all killed)
Holding throughout (settings): 10 µM unless noted

This is part of a sample that, as a whole, favours compounds with a hit. Of some 83,000 tested, about 20% had one in any assay.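 In brief: 96-well plates, 48 h treatment, single concentration, percent growth endpoint.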 Unmarked numbers belong to inactive results. The source made the active and inactive calls. How the source made its calls: active means growth percent below 10; inactive means the rest.

Turning to `NCCCNc1nc2ccccc2c2c(=O)c3cc(F)ccc3sc12`, the growth is 70% with NCI-H23 lung; 41.9% with NCI-H322M lung; 32.8% in the experiment with HOP-62 NSCLC; -74.7% (active) in the experiment with NCI-H460 lung; 8.11% (active) in the experiment on HOP-92 NSCLC; -42.7% (active) in the experiment with NCI-H522 lung. Also, the growth in the experiment on A549/ATCC NSCLC is -29.3% (active); in the experiment on 786-0 renal, 1.83% (active); with DU-145 prostate it was -22.8% (active); in the experiment with K-562 leukemia, -50.4% (active); in the experiment on MALME-3M melanoma, 76.7%; with MDA-MB-231 breast, -53.1% (active). Also, the growth in the experiment on RXF 393 renal was 41.9%; with SF-268 CNS, 34.3%; in the experiment with SF-295 CNS it was 85.9%; in the experiment on SF-539 CNS it was 55.2%; in the experiment on UACC-257 melanoma, 68.1%; in the experiment on M14 melanoma, -55.5% (active). The growth in the experiment with HCT-15 colon is -49.3% (active).

Take `Cc1cccc2c(=O)c3c(sc12)c(N1CCNCC1)nc1ccccc13`: the growth was 80.4% in the experiment on NCI-H23 lung; 74.5% in the experiment on NCI-H322M lung; 73.6% with HOP-62 NSCLC; 80% in the experiment on NCI-H460 lung; 53.7% in the experiment on HOP-92 NSCLC; 82.6% in the experiment with NCI-H522 lung. Further, the growth was 78.3% in the experiment with A549/ATCC NSCLC; 78.1% with 786-0 renal; 67.5% in the experiment on DU-145 prostate; -23% (active) with K-562 leukemia; 98.6% with MALME-3M melanoma; 56.3% in the experiment on MDA-MB-231 breast. In addition, the growth was 72.2% in the experiment on RXF 393 renal; 76.1% in the experiment on SF-268 CNS; 93.5% with SF-295 CNS; 75.8% with SF-539 CNS; 96.6% in the experiment on UACC-257 melanoma; 74% with M14 melanoma. Moreover, the growth with HCT-15 colon was 25.9%.

Take `O=C(/C=C/c1ccc(Cl)cc1)c1ccc(Nc2nc(NCCO)nc(N3CCOCC3)n2)cc1`: the growth with NCI-H23 lung was 94.8%; with NCI-H322M lung, 90.8%; in the experiment with HOP-62 NSCLC, 89.6%; in the experiment with NCI-H460 lung, 98.1%; in the experiment on HOP-92 NSCLC it was 98.6%; in the experiment with NCI-H522 lung, 87.2%. The growth was 68% in the experiment with A549/ATCC NSCLC; 90.6% in the experiment with 786-0 renal; 92.9% in the experiment on DU-145 prostate; 44.5% with K-562 leukemia; 99.5% in the experiment on MALME-3M melanoma; 84.3% in the experiment on MDA-MB-231 breast. Moreover, the growth is 71.3% in the experiment with RXF 393 renal; 82% in the experiment with SF-268 CNS; 94.5% with SF-295 CNS; 90.4% in the experiment with SF-539 CNS; 101% in the experiment with UACC-257 melanoma; 105% in the experiment with M14 melanoma. The growth with HCT-15 colon was 44.8%.

As to `COc1cc(/C(C#N)=C/c2nc3c(N4CCOCC4)nc(Cl)nc3n2C)cc(OC)c1OC`, the growth with NCI-H23 lung was 18.2%; in the experiment on NCI-H322M lung, 28.8%; in the experiment with HOP-62 NSCLC, 25.1%; in the experiment on NCI-H460 lung, -3.75% (active); in the experiment with HOP-92 NSCLC, -4.18% (active); in the experiment on NCI-H522 lung, 15.7%. For the same compound, the growth was 19.5% in the experiment on A549/ATCC NSCLC; 6.45% (active) in the experiment with 786-0 renal; 4.54% (active) in the experiment with DU-145 prostate; 4.64% (active) in the experiment with K-562 leukemia; 34.8% in the experiment with MALME-3M melanoma; 9.11% (active) with MDA-MB-231 breast. Also, the growth was 25.7% with RXF 393 renal; 17.2% in the experiment on SF-268 CNS; -15% (active) in the experiment with SF-295 CNS; -23.7% (active) with SF-539 CNS; 66.2% in the experiment on UACC-257 melanoma; 10.8% in the experiment on M14 melanoma. The growth in the experiment with HCT-15 colon is 8.94% (active).

As for `O=C(NCc1ccccc1)C1CN(c2ccc(Cl)cc2)N(c2ccc(Cl)cc2)C1=O` (configuration not stated), the growth was 94% in the experiment on NCI-H23 lung; 95.8% in the experiment with NCI-H322M lung; 74.6% with HOP-62 NSCLC; 85.6% in the experiment with NCI-H460 lung; 86.5% in the experiment with HOP-92 NSCLC; 65.6% with NCI-H522 lung. Besides, the growth was 69.6% in the experiment on A549/ATCC NSCLC; 99.3% in the experiment on 786-0 renal; 97.5% with DU-145 prostate; 35.1% in the experiment with K-562 leukemia; 73.8% in the experiment on MALME-3M melanoma; 91.3% with MDA-MB-231 breast. For the same compound, the growth was 81.1% with RXF 393 renal; 82.4% in the experiment with SF-268 CNS; 76.3% with SF-295 CNS; 93.4% in the experiment with SF-539 CNS; 79.4% with UACC-257 melanoma; 74.9% in the experiment on M14 melanoma. Besides, the growth with HCT-15 colon was 59.5%.

As for `O=c1c2cc(F)ccc2sc2c(Nc3ccncc3)nc3ccccc3c12`, the growth in the experiment with NCI-H23 lung was 45.9%; with NCI-H322M lung, 81.4%; in the experiment with HOP-62 NSCLC, 34.7%; in the experiment on NCI-H460 lung, -76.7% (active); in the experiment on HOP-92 NSCLC, 54.5%; with NCI-H522 lung it was 5.65% (active). The growth with A549/ATCC NSCLC is -43.8% (active); in the experiment on 786-0 renal it was -79.8% (active); in the experiment on DU-145 prostate, 4.28% (active); with K-562 leukemia it was -47.1% (active); with MALME-3M melanoma, 22%; in the experiment with MDA-MB-231 breast, -89.7% (active). The growth was -42% (active) in the experiment on RXF 393 renal; -10.4% (active) in the experiment with SF-268 CNS; 101% in the experiment with SF-295 CNS; 70.8% with SF-539 CNS; 113% with UACC-257 melanoma; -27.2% (active) in the experiment with M14 melanoma. For the same compound, the growth in the experiment with HCT-15 colon is -70.5% (active).

For `Cc1ccc(C2CC(c3ccc(Nc4nc(NCCO)nc(Nc5ccc(Cl)cc5)n4)cc3)=NN2c2cc(Cl)cc(Cl)c2)cc1` (configuration not stated), the growth was 92.5% in the experiment on NCI-H23 lung; 85% in the experiment with NCI-H322M lung; 82.8% with HOP-62 NSCLC; 98.9% in the experiment with NCI-H460 lung; 101% in the experiment on HOP-92 NSCLC; 104% with NCI-H522 lung. The growth in the experiment with A549/ATCC NSCLC was 94.2%; with 786-0 renal, 102%; in the experiment on DU-145 prostate, 112%; with K-562 leukemia, 99.9%; in the experiment with MALME-3M melanoma, 102%; in the experiment with MDA-MB-231 breast, 91.3%. Further, the growth in the experiment on RXF 393 renal was 88.6%; with SF-268 CNS, 79.7%; in the experiment with SF-295 CNS, 100%; with SF-539 CNS, 92.4%; with UACC-257 melanoma, 101%; with M14 melanoma, 121%. In addition, the growth in the experiment with HCT-15 colon is 99.3%.

On to `COc1cccc(/C(C#N)=C/c2nc3c(N4CCOCC4)nc(Cl)nc3n2C)c1`, for which the growth is 25.6% in the experiment with NCI-H23 lung; 63.4% with NCI-H322M lung; 35.2% with HOP-62 NSCLC; 17.4% with NCI-H460 lung; -66.3% (active) in the experiment with HOP-92 NSCLC; -64.7% (active) in the experiment on NCI-H522 lung. Also, the growth in the experiment on A549/ATCC NSCLC was 29.2%; in the experiment on 786-0 renal, -69.4% (active); in the experiment with DU-145 prostate, -77.6% (active); in the experiment with K-562 leukemia, 0.802% (active); in the experiment with MALME-3M melanoma, -45.2% (active); in the experiment with MDA-MB-231 breast, -68.9% (active). Besides, the growth with RXF 393 renal is -84.9% (active); in the experiment with SF-268 CNS, -24.4% (active); with SF-295 CNS, 85.7%; with SF-539 CNS, -20.2% (active); in the experiment with UACC-257 melanoma, -57.6% (active); with M14 melanoma it was -54.3% (active). Further, the growth in the experiment with HCT-15 colon was -46.4% (active).
